# Only some compounds are listed: those with a hit (about 11% of all), similar ones and a draw of the others.
# NIH3T3 tox – NIH 3T3 cell cytotoxicity. NIH 3T3 viability, CellTiter-Glo ATP luminescence, 48-72 h. 4.3% of 94,000 active. Potency, µM (highest dose often 96.7 µM), inactives show at the highest dose activity change, negative = cytotoxicity, actives largely listed as inhibitors; further: nearly all actives have a fitted effect of over 55% in size
#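 Cells were seeded at 400 per well, treated with pin-transferred compound, and kept 48 or 72 hr at 37 °C before CellTiter-Glo addition and luminescence imaging of cellular ATP.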
# Luciferase inh – blocks purified firefly luciferase enzyme activity; purified P. pyralis luciferase, luminescence, biochemical; Potency, µM (highest dose often 115 µM), hits mostly inhibitors; 2.5% of 76,000 active; further: nearly all actives have a fitted effect of over 65% in size
# Target sequence (P08659 whole entry, looked up): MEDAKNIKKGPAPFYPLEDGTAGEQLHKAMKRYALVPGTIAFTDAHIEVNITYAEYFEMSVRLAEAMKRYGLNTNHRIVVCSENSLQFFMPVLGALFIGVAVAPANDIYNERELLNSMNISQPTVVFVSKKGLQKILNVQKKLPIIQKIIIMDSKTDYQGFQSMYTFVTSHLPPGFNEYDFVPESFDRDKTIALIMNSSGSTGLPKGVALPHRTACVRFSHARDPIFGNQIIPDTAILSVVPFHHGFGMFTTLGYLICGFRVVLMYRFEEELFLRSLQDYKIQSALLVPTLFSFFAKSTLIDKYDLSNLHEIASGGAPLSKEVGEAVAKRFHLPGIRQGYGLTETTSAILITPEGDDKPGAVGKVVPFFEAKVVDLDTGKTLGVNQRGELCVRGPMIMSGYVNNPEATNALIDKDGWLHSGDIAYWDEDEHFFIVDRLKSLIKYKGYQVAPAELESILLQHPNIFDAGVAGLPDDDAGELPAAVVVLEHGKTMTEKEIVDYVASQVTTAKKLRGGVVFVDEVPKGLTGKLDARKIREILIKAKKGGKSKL
#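 Inhibitors were tested against purified firefly luciferase in a biochemical, low-substrate format (both substrates at 10uM) and luminescence measured with a CCD imager.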
# HEK293 tox – cytotoxic compounds in HEK 293 cells; Potency, µM (titrated, usually from 115 µM), for inactives: at the top dose activity change, negative = cytotoxicity, most hits filed as inhibitors; 6.6% of 94,000 active; HEK 293 viability, ATP luminescence (CellTiter-Glo), 48-72 h; AID 1345083; further: nearly all actives have a fitted effect of over 60% in size
#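 Viability of HEK 293 cells, plated at 250 cells/well, was judged by cellular ATP after compound treatment for 48 or 72 hr. Luminescence was imaged 10 min after CellTiter-Glo addition at room temperature.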
# NPR1 antag – blocks ANP-stimulated signaling of human Npr1 receptor. P16066. HEK293 hNpr1 GloSensor cGMP, ANP-stimulated luminescence. Potency, µM (series often up to 46.3 µM), for the others: top-dose activity change, negative = inhibition, hits mostly inhibitors. 1.6% of 76,000 active; calls by dose curve; further: nearly all actives have a fitted effect of over 60% in size
#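 HEK293 cells stably expressing human Npr1 and cGMP GloSensor pGS-40F, loaded 2 h with 2% GloSensor reagent, given compound 30 min at room temperature. Luminescence read before and 20 min after 0.1 nM hNppA.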
# Active calls of the source: *; i = inactive; ? = inconclusive; · = no result shown; ! = not confirmed by another sample; [ ] = dose if it differs, or a comment. Unless noted, the call rests on the fitted dose curve; in most records, active means well fitted curve in the direction sought with a large enough effect; inconclusive means small, poorly fitted or top-dose-only effect, or another doubt; inactive means no such curve, though single readings can be large; an effect the other way counts as inactive or inconclusive. On the % scale 0 is the no-effect control and ±100 the full control effect; potency means the concentration at half of the fitted maximal effect.
SMILES,NIH3T3 tox,Luciferase inh,HEK293 tox,NPR1 antag
COC1C(=O)N(c2cccc(F)c2)C12CCN(C(=O)c1cc3ccccc3[nH]1)CC2 (stereo unspecified),?,?,31.6µM*,-2.9%
COc1cccc(CN(Cc2ccccc2)[C@H]2C[C@H]3CCOC[C@@]3(c3ccccc3)C2)c1,-21.5%,·,?,·
COC(=O)CNC(=O)c1nc2sccn2c1-c1ccc(OC)cc1,-13.0%[138 µM],·,-10.0%[172 µM],·
CN1CCCCCC(O)c2cc(C(=O)NC3CCN(Cc4ccccc4)CC3)ccc21 (stereo unspecified),?,i,11.2µM*,?
Cc1cc(Cn2cc3c4c(cccc42)[C@H](CC(C)C)N[C@H](C(=O)NCC2CC2)C3)no1,89.1µM*,i,79.4µM*,-6.4%[70.6 µM]
Cc1ccc(C(=O)NCCn2ccn3nc(-c4ccc(F)cc4)cc3c2=O)cc1F,-28.7%,i,?,-20.8%
COc1ccccc1-c1nc2nccc(-c3cc4ccccc4o3)n2n1,?,i,89.1µM*,-10.3%
Cn1c2c(c3cc(F)ccc31)CN(C(=O)Nc1cccc(F)c1)CC2,22.4µM*,?,44.7µM*,-14.7%
N#Cc1ccc(CN2CC[C@H]3C(=O)NCCCCCCN(Cc4ccncc4)[C@@H]3C2)cc1,?,i,?,-4.9%
COc1ccc(Cn2nc(-c3ccccc3)nc2C2CCC(=O)NC2)cc1 (stereo unspecified),-15.3%,35.5µM*,?,5.8%
O=C(NC1CCN(c2nccc(Nc3ccccc3F)n2)CC1)c1cccc(Cl)c1,31.6µM*,·,?,·
COc1cccc(CN2C(=O)CCCCC2C(=O)NC2CCCCCC2)c1 (stereo unspecified),-11.1%,i,-15.8%,-4.8%
CC1=C[C@@H](CN2C(=O)c3ccccc3C2=O)[C@H](C(C)C)C[C@H]1Cc1nc2ccccc2[nH]1,25.1µM*,i,31.6µM*,?
O=C(Nc1ccc(Cl)cc1)N1CCN(c2nccc(Nc3ccccc3F)n2)CC1,?,·,28.2µM*,·
O=c1c2nc(-c3ccc(O)c(F)c3)ccc2ncn1-c1ccc(F)cc1F,?,i,?,-1.5%[70.6 µM]
CCC(=O)N1CCN(c2nc3c(s2)CC(C(=O)N2CCCCC2)CC3)CC1 (stereo unspecified),-18.3%,i,-22.3%,-4.5%
O=C(NC1CCN(c2cc(-c3ccccc3)[nH]n2)CC1)c1cc(F)ccc1Cl,?,i,?,-5.1%
COc1ccc(C(=O)NC(C(=O)N2CCCC2)C2CCN(C(=O)c3ccc(Cl)cc3)CC2)cc1 (stereo unspecified),-8.1%,i,?,4.4%
CC(=O)Nc1ccc(S(=O)(=O)NC[C@@H]2C=C(C)[C@H](CC(=O)N3CCCC3)C[C@H]2C(C)C)cc1,?,i,-22.0%,2.2%
COc1ncccc1-c1cc(C2=CCOCC2)c2cncn2c1,?,i,-16.9%[172 µM],4.9%[70.6 µM]
COc1ccc(Nc2ccnc(N3CCC(C(=O)NCC(F)(F)F)CC3)n2)cc1,?,·,79.4µM*,·
COC1C(=O)N(c2cccc(F)c2)C12CCN(S(=O)(=O)Cc1ccccc1F)CC2 (stereo unspecified),-18.4%,i,39.8µM*,-24.7%
CCN(Cc1ccccc1)c1ncncc1-c1nc(-c2ccccc2)no1,?,i,79.4µM*,-24.3%
N#Cc1cccc(C(=O)N2CC(c3nc(CCOCC4CCCC4)no3)C2)c1,-23.9%,·,?,·
O=C1N(Cc2ccccc2)c2ccccc2C12CCN([S+](=O)([O-])c1cccc(C(F)(F)F)c1)C2 (stereo unspecified),-21.5%,i,-19.8%,1.6%
SMILES,NIH3T3 tox,Luciferase inh,HEK293 tox,NPR1 antag
COCCNc1nc(-c2c(C)noc2C)cc2cc(CO)oc12,?,i,-14.6%[172 µM],4.0%[70.6 µM]
Cc1noc(C)c1-c1cc2cc(CO)oc2c(-c2cccc(OC(C)C)c2)n1,?,i,89.1µM*,-15.5%[70.6 µM]
Fc1ccc(-c2cnc([C@@H]3COCCN3Cc3cnc4ccccc4c3)[nH]2)cc1,?,i,89.1µM*,-28.7%[70.6 µM]
CCNC(=O)c1c(C)oc2c1CN(Cc1sccc1C)CC2,?,i,?,-17.0%
O=C(NC1CCCC1)NC1CCN(Cc2cccc(-c3ccc(F)cc3F)c2)CC1,?,·,35.5µM*!,·
Oc1ccccc1-c1cnc2n[nH]c(-c3ccc4c(c3)OCO4)c2n1,?,?,?,-18.6%[70.6 µM]
